In the library only some 11% were active in any assay of this set; here they are far more common.
PNC assembly inh – High Content Assay for Compounds that inhibit the Assembly of the Perinucleolar Compartment. PC3M PTB-GFP, PNC prevalence imaging, 16 h; active compounds read low. activity change (PNC), negative = inhibition, % at 10 µM. 140,000 tested, 3.1% active. AID 2417, 2010;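 active = readout at or below -70, meaning at least 70% loss of cells showing the perinucleolar compartment, a nuclear body marking cancer cells; inconclusive = readout between -30 and a set limit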;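 note: plate controls were DMSO wells for no effect and camptothecin positive control wells for full effect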
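Read-out is percentage of cells bearing a perinucleolar compartment, from automated 20x imaging of fixed, Hoechst-stained PC3M PTB-GFP cells. Cells were seeded 4 h, then exposed 16 h to compound (23 nl of library stock) in duplicate plates.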
ALDH1A1 block – qHTS Assay for Inhibitors of Aldehyde Dehydrogenase 1 (ALDH1A1); Purified ALDH1A1, NADH fluorescence, propionaldehyde substrate; 220,000 tested, 7.3% active; Potency, µM (highest dose often 75.3 µM), without a hit: at the top dose activity, negative = inhibition, usual class: inhibitors; Aldehyde dehydrogenase 1A1 (Homo sapiens), P00352;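 note: potency is the fitted concentration of half-maximal effect; plate controls were no enzyme wells and a reference inhibitor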
HPGD inh – qHTS Assay for Inhibitors of HPGD (15-Hydroxyprostaglandin Dehydrogenase) | 15-hydroxyprostaglandin dehydrogenase [NAD(+)] (Homo sapiens), P15428 | purified HPGD, NADH fluorescence kinetic, PGE2 substrate | Potency, µM, for inactives: at the highest dose activity change, negative = inhibition, most hits filed as inhibitors | 150,000 tested, 4.3% active | AID 894, 2007; note: potency is the fitted concentration of half-maximal effect
Target sequence (P15428 whole entry, looked up): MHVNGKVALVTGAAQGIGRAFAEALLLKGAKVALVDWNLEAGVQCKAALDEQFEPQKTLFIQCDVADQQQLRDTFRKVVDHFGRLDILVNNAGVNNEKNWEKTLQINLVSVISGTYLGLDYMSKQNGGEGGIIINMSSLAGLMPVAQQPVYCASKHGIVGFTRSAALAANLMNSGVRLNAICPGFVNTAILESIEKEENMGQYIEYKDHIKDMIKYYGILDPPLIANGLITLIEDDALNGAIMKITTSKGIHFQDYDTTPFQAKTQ
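20 nM HPGD preincubated 15 min at room temperature with compound in 50 mM Tris-HCl pH 8, 0.01% Tween 20. Started with 1 mM NAD+ and 30 uM prostaglandin E2; NADH fluorescence (360/450 nm) read 5 times over 30-s intervals, last minus first.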
* hit, by the source's call; ? = inconclusive; . = not tested or not shown. Unless noted, calls come from the whole dose curve; as a rule, active = well fitted inhibition curve with a large enough effect (not every such curve was filed as active); inconclusive = small, poorly fitted or top-dose-only effect, or another doubt; inactive = no such curve, though single readings can be large or run the other way. Unless noted, % is set by controls: 0 for no effect and ±100 for the full control effect.

SMILES	PNC assembly inh	ALDH1A1 block	HPGD inh
CCOc1ncccc1C(=O)Nc1cccc(Cl)c1Cl	.	-4.2%	.
O=[N+]([O-])c1cc(F)c(N2CCCCC2)cc1N1CCOCC1	?	6.1%	.
C=CCNC(=S)Nc1c(N)n(C)c(=O)n(C)c1=O	.	18.7%	.
COCc1cc(C)nc(Oc2ccccc2)c1C#N	.	10.3%	.
O=C(COC(=O)C1c2ccccc2Oc2ccccc21)Nc1ccc2c(c1)OCO2	22.1	?	-8.0%
COCCNC(=O)c1ccc(C(=O)C(=O)c2ccccc2)cc1	23.9	-12.5%	14.1µM*
O=C(NCc1ccc(F)cc1)C1CCN(c2cnccn2)CC1	.	3.7%	.
Cc1cccc(C(C)C)c1NC(=O)c1ccc(CN(c2ccccc2)S(=O)(=O)c2ccccc2)cc1	47.2	4.5%	-6.2%
O=C(CNC(=O)c1cccc(OC(F)F)c1)OCc1cc(=O)n2cc(Br)ccc2n1	-20.2	?	-21.0%
O=C(c1nc2ccccn2c1CN1CCC(Cc2ccccc2)CC1)N1CCCC1	.	11.2µM*	.
O=c1c2ccccc2nc(N/N=C/c2ccc(O)cc2)n1O	?	10µM*	12.6µM*
Cc1cc(NCc2ccncc2)ccc1Br	.	22.4µM*	.
Cc1cc(Cl)ccc1OCC(=O)NC1CCCC1	5.8	5.9%	14.1µM*
CCS(=O)(=O)c1ccc2oc(Nc3cc(C)cc(C)c3)nc2c1	117.6	?	-27.2%
O=C(COc1ccc(Br)cc1Br)NC1CCCC1	.	-3.6%	.
Cc1cccc(N2C(S)=C(C#N)C(=O)NC2c2ccco2)c1 (stereo unspecified)	.	-7.1%	.
COc1ccccc1N1CC(C(=O)Nc2cccc(C(=O)O)c2)CC1=O (stereo unspecified)	-9.0	?	-7.5%
O=C(Cn1c(SCC(=O)N2CCCc3ccccc32)nc2ccccc21)N1CCCC1	-100.0*	-1.9%	-9.5%
Cc1ccc(-c2nn3c(C)nnc3s2)cc1NC(=O)c1ccc(-c2cccc(Cl)c2)o1	-8.4	?	22.4µM*
COC(=O)c1c(NC(C)=O)sc(Cc2ccccc2)c1C	52.0	-3.7%	-8.5%
O=C(c1csc2c1CCCCC2)N1CCN(c2ncccn2)CC1	31.9	20µM*	-12.4%
Cc1ccc2[nH]c3c(c2c1)CCCC3C(N)=O (stereo unspecified)	-25.0	6.5%	1.2%
COC(=O)c1ccc(C(NC(=O)OCc2ccccc2)/C(I)=C/[C@@H](C)C(=O)Nc2ccccc2)cc1 (stereo partly specified)	.	3.3%	-24.7%
CCC1(C)Cc2ccccc2C(Nc2c(C)n(C)n(-c3ccccc3)c2=O)=N1 (stereo unspecified)	13.9	7.5%	-5.8%
Cc1ccc2c(C(=O)CN3CCN(C4CCCCC4)CC3)c(C)[nH]c2c1	?	12.6µM*	-14.7%
SMILES	PNC assembly inh	ALDH1A1 block	HPGD inh
Cc1csc(NC(=O)c2cc(C)oc2C)n1	-11.3	-2.0%	17.8µM*
Cc1ncc([N+](=O)[O-])n1Cc1ccc(F)cc1	.	-3.3%	.
N#C/C(=C\c1cccc([N+](=O)[O-])c1)C(=O)NCc1cccnc1	-0.7	-5.3%	?
Cc1ccc2nc(NC(=O)c3ccc(Cn4cc(Cl)cn4)o3)sc2c1	-100.0*	?	?
COc1ccccc1N(CC(=O)NC1CCCC1)C(=O)c1oc(C(C)(C)C)cc1C	.	2.1%	.
Cc1ccccc1-n1c(=O)/c(=C\c2ccco2)s/c1=C(/C#N)C(=O)Nc1ccccc1	29.5	20µM*	-13.7%
CC[C@H]1[C@@H]2C=C[C@@H]3[C@H]4C/C=C\C(=O)NCCC[C@@H]5NC(=O)C(=C5O)C(=O)CC[C@@H]4C[C@@H]3[C@H]2C[C@H]1C	.	-0.7%	.
CCN(CC)CCNC(=O)c1ccc2c(c1)ncn2C1CCCCC1	-22.0	-6.9%	-2.3%
O=C(Cn1cccc1)NC1CCCCCC1	35.5	-1.7%	14.1µM*
S=C(NCc1ccc(Cl)cc1)NC1CCN(Cc2ccccc2)CC1	.	1.1%	.
